Bioassay records from PubChem BioAssay.
Sampled rows, rich in hits. Any-hit rate of the full collection: about 10%.
HP1b chromo inh – HTS for Inhibitors of HP1-beta Chromodomain Interactions with Methylated Histone Tails; Chromobox protein homolog 1 (Homo sapiens), P83916; AlphaScreen HP1-beta / biotin-H3K9me3 peptide binding; Potency, µM (series often up to 114 µM), for the others: top-dose activity change, negative = inhibition, hits mostly inhibitors; 390,000 tested, 0.56% active; AID 540317, 2011; further: nearly all actives have a fitted effect of over 70% in size
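AlphaScreen: HP1-beta (50 nM) preformed 30 min with biotin-H3(1-18)K9me3 peptide (50 nM) in PBS pH 7.4, 0.01% Tween-20. Compound added for 30 min at RT, then streptavidin donor/nickel chelate acceptor beads (10 ug/mL) for 30 min.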
BAZ2B block – qHTS Assay for Inhibitors of BAZ2B; Bromodomain adjacent to zinc finger domain protein 2B (Homo sapiens), Q9UIF8; AlphaScreen BAZ2B-H3K14Ac peptide displacement; Potency, µM (doses to about 114 µM), for the others: top-dose activity change, negative = inhibition, actives largely listed as inhibitors; 360,000 tested, 4.4% active; AID 504333, 2011; further: on the % scale 0 is the no-effect control and ±100 the full control effect; nearly all actives have a fitted effect of over 60% in size
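Inhibition is scored as reduced AlphaScreen emission. The BAZ2B/b-H3(5-23)K14Ac complex (50 nM each) in PBS pH 7.4, 0.01% Tween-20 meets compound (up to 110 uM) for 30 min at RT before bead addition.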
GLS inh – qHTS for Inhibitors of Glutaminase (GLS); Potency, µM (doses to about 45.5 µM), for the others: at the highest dose activity change, negative = inhibition, usual class: inhibitors; Glutaminase kidney isoform, mitochondrial (Homo sapiens), O94925; 410,000 tested, 0.21% active; GLS enzymatic activity, qHTS titration; further: on the % scale 0 is the no-effect control and ±100 the full control effect
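Human kidney-isoform GLS in 45 mM KH2PO4 pH 8.2, 0.02% Tween-20, with compound, started with 1mM L-Glutamine (added stock). Glutamate oxidase/HRP/Amplex red coupled fluorescence read at start and after 30 min at RT.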
G9a block – qHTS Assay for Inhibitors of Histone Lysine Methyltransferase G9a; 350,000 tested, 8.8% active; Potency, µM (titrated, usually from 102 µM), inactives show at the top dose activity, negative = inhibition, usual class: inhibitors; G9a H3K9 monomethylation, AlphaScreen, 2 h; Histone-lysine N-methyltransferase EHMT2 (Homo sapiens), Q96KQ7; further: on the % scale 0 is the no-effect control and ±100 the full control effect; nearly all actives have a fitted effect of over 75% in size
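AlphaScreen read-out: biotin-H3K9 peptide (500 nM) methylation by 20 nM enzyme with 20 uM SAM, 2 h at room temperature after 15 min compound preincubation; anti-monomethyl H3K9 antibody plus donor/acceptor beads, 10 min dark.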
JMJD2A Tudor – qHTS Assay for Inhibitors of JMJD2A-Tudor Domain. Lysine-specific demethylase 4A (Homo sapiens), O75164. 390,000 tested, 4.4% active. AlphaScreen JMJD2A-Tudor / H3K4me3 peptide binding. Potency, µM (doses to about 114 µM), for the others: at the highest dose activity change, negative = inhibition, most hits filed as inhibitors; further: on the % scale 0 is the no-effect control and ±100 the full control effect; nearly all actives have a fitted effect of over 50% in size
An asterisk follows results filed as active; ? = inconclusive; . = no result shown; [ ] = remark or other dose. The call rests on the fitted dose curve; in most records, active means well fitted curve in the direction sought with a large enough effect; inconclusive means small, poorly fitted or top-dose-only effect, or another doubt; inactive means no such curve, though single readings can be large; an effect the other way counts as inactive or inconclusive. Potency means the concentration at half of the fitted maximal effect.

SMILES	HP1b chromo inh	BAZ2B block	GLS inh	G9a block	JMJD2A Tudor
Cc1ccc(N2CC(C(=O)Nc3nnc(SCCN4CCOCC4)s3)CC2=O)cc1 (stereo unspecified)	49.2%	-11.9%	10.1%	?	-10.3%
CCN1CCc2nc3sc(C(=O)N4CCc5ccccc5C4)c(N)c3cc2C1	-19.0%	?	1.6%	20µM*	79.4µM*
CN(C)c1ccc(NC(=O)COC(=O)Cn2nnc3ccccc32)cc1	-5.5%	-35.5%	38.6%	39.8µM*	-27.1%
O=C(/C=C/Nc1ccccc1)c1ccccc1	28.1%	?	17.1%	10.8%[0.501 µM]	-0.7%
COc1c(/C=N/NC(=O)c2ccccc2O)c(CCN(C)C(C)=O)cc2c1OCO2	21.0%	-8.8%	0.7%	42.0%[59 µM]	0.3%
FC(F)Oc1ccc(/C=N/N2CCCCC2)c(OC(F)F)c1	.	?	.	56.2µM*	.
CC1Cc2cc(/C(O)=C3/C(=O)C(=O)N(CCCn4ccnc4)C3c3cccc([N+](=O)[O-])c3)ccc2O1 (stereo unspecified)	-3.7%	?	5.9%	50.1µM*	-29.0%
O=C(O)c1cccc(NC(=S)N/N=C/c2cccc(O)c2)c1	-7.5%	-23.4%	4.9%	-23.2%	-17.4%
CC(=O)c1ccc(C(=O)Nc2sc3c(c2C(N)=O)CCN(Cc2ccccc2)C3)cc1	.	-28.0%	.	?	.
CCN1CCc2nc3sc(C(=O)Nc4cccc(Cl)c4C)c(N)c3cc2C1	38.0%	-20.4%	9.6%	?	?
O=C1CC(SCc2nc3ccccc3[nH]2)C(=O)N1c1ccc(F)c(Cl)c1 (stereo unspecified)	62.3%	?	.	39.8µM*	3.2%
COc1cc(C(=O)NCC(=O)N/N=C\C(C)=C/c2ccccc2)cc(OC)c1OC	3.4%	-20.1%	3.4%	9.2%	-19.1%
N#CCc1c(C#N)c(N)nc(N2CCN(S(=O)(=O)c3ccccc3F)CC2)c1C#N	44.3%	-36.7%	21.2%	-0.5%	-4.9%
CN(C(=O)CC1C(=O)NCCN1Cc1ccccc1C(F)(F)F)C1CCOCC1 (stereo unspecified)	17.5%	-5.0%	3.2%	-3.0%[0.501 µM]	?
CC1CCCN(C(=O)c2ccc3c(c2NCCO)C(=O)c2ccccc2C3=O)C1 (stereo unspecified)	50.1µM*	39.8µM*	4.6%	2.2%[12.7 µM]	44.7µM*
COc1cc2c(cc1[N+](=O)[O-])-c1ccccc1C2	-10.7%[57 µM]	.	2.4%	.	-15.2%
O=C(c1nnsc1S(=O)(=O)c1ccc(Cl)cc1)N1CCOCC1	23.1%	-23.4%	-0.3%	50.1µM*	-15.0%
CC(=O)Nc1ccc(NC(=O)C(C)Sc2nc3ccccc3c(=O)n2Cc2ccco2)cc1 (stereo unspecified)	25.4%	8.6%	1.9%	56.2µM*	-3.4%
O=C(Cc1ccccc1)NC1CCS(=O)(=O)C1 (stereo unspecified)	32.5%	-3.9%	-0.6%	-12.2%[59 µM]	-5.1%
COc1cc(/C=N/Nc2ccc(S(N)(=O)=O)cc2[N+](=O)[O-])cc(OC)c1O	30.4%	?	32.6%	.	-18.7%
Cc1c(N/N=C(\C#N)C(=O)c2ccccc2)c(=O)n(-c2ccccc2)n1C	72.6%	31.6µM*	28.5%	?	56.2µM*
CC(O)CSc1nc2c(c(=O)[nH]c(=O)n2C)n1Cc1ccccc1Cl (stereo unspecified)	2.0%	1.6%	0.9%	44.7µM*	-13.0%
CCOc1ccc(-n2ccc(=O)c(C(=O)Nc3ccc(S(=O)(=O)N4CCOCC4)cc3)n2)cc1	39.2%	-11.9%[57.1 µM]	-3.6%	-6.3%	1.5%
N=C1Sc2ccccc2C2=NCCCN12	.	.	.	0.112µM*	.
Nc1c(C(=O)N/N=C/c2ccccc2Cl)oc2nc(-c3ccccc3)cc(-c3ccco3)c12	29.9%	-22.7%	4.8%	20µM*	-21.4%
CNCCCNC(=O)c1ccc(/C=N/O)nc1	17.5%	22.4µM*	33.1%	?	20µM*
COc1ccc(Nc2nc(C)cc(C)c2C(N)=O)cc1	13.9%	-4.2%	0.0%	-6.3%	-4.8%
COc1ccc(C(=O)CSc2nnc(NC(=O)C3CC(=O)N(c4ccccc4)C3)s2)cc1 (stereo unspecified)	35.6%	8.0%	0.2%	44.7µM*	2.0%
CN(CC(=O)Nc1cccc(F)c1)C(=O)CN1c2cccc3cccc(c23)S1(=O)=O	5.2%	?	0.4%	?	-26.0%
